These results are taken from PubChem BioAssay (NCATS).

Structures are written as SMILES. A number with no mark means an inactive call. For part of these data: Results with a measured potency or affinity are listed apart. Activity calls are given as the source filed them. No rule for the calls is given here.
For efficacy in this document: 0% is about no effect.

For the first experiment the following is noted: Ebola virus entry assay, green fluorescence channel.
For the compound `CNCCC(Oc1ccccc1OC)c1ccccc1` (stereo not drawn), the efficacy is 84.9%.

As to `CC(C)N=C(N)/N=C(\N)Nc1ccc(Cl)cc1`, the efficacy is 78.8%.

As to `CCCCOc1ccc(OCCCN2CCOCC2)cc1`, the efficacy is 94.1%.

Regarding `CCCCNc1c(C(=O)OCC)c(C)nc2c1cnn2CC`, the efficacy is -35%.

Turning to `CN1CCCC(n2nc(Cc3ccc(Cl)cc3)c3ccccc3c2=O)CC1` (stereo not drawn), the efficacy was 78.3%.

As for `CC(=O)NC(Cc1ccccc1)C(=O)O` (stereo not drawn), the efficacy is 29.9%.

Consider `Cc1ccc(C(=O)Oc2ccc(C(O)CNC(C)(C)C)cc2OC(=O)c2ccc(C)cc2)cc1` (stereo not drawn), for which the efficacy is 67.4%.

Take `O=C(CCCN1CCC(O)(c2ccc(Br)cc2)CC1)c1ccc(F)cc1`: the efficacy was 36.8%.

For `COC(=O)C1=C(C)NC(C)=C(C(=O)OC(C)(C)CN(C)CCC(c2ccccc2)c2ccccc2)C1c1cccc([N+](=O)[O-])c1` (stereo not drawn), the efficacy is 39.5%.

For `CCOc1ccccc1O[C@H](c1ccccc1)[C@H]1CNCCO1`, the efficacy is 89.3%.

Regarding `NCCNc1cccc2ccccc12`, the efficacy was 85.8%.

Take `NC(=O)C1(N2CCCCC2)CCN(CCCN2c3ccccc3CCc3ccc(Cl)cc32)CC1`: the efficacy is -222%.

As to `CC1=C(CC(=O)O)c2cc(F)ccc2/C1=C\c1ccc(S(C)=O)cc1` (stereo not drawn), the efficacy is 55.9%.

`C[C@H]1O[C@@H](O[C@H]2CC[C@@]3(C)[C@H](CC[C@@H]4[C@@H]3C[C@@H](O)[C@]3(C)[C@@H](C5=CC(=O)OC5)CC[C@]43O)C2)C[C@H](O)[C@@H]1O[C@H]1C[C@H](O)[C@H](O[C@H]2C[C@H](O)[C@H](O[C@@H]3O[C@H](CO)[C@@H](O)[C@H](O)[C@H]3O)[C@@H](C)O2)[C@@H](C)O1`: the efficacy is -58.9%.

Take `COc1cccc2c1C(=O)c1c(O)c3c(c(O)c1C2=O)C[C@@](O)(C(C)=O)C[C@@H]3O[C@H]1C[C@H](N)[C@H](O)[C@H](C)O1`: the efficacy was 54.5%.

Turning to `CSc1ccc(/C=C2/C(C)=C(CC(=O)O)c3cc(F)ccc32)cc1`, the efficacy is 33.8%.

Regarding `C[C@@H]1C[C@H]2[C@@H]3C[C@H](F)C4=CC(=O)C(Cl)=C[C@]4(C)[C@@]3(F)[C@@H](O)C[C@]2(C)[C@@]1(O)C(=O)CO`, the efficacy was 76%.

`CN(C)C/C=C(/c1ccc(Br)cc1)c1cccnc1`: the efficacy is 51.4%.

For the compound `C[C@]12CCC(=O)C=C1C=C[C@@H]1[C@@H]2CC[C@@]2(C)[C@H]1CC[C@@]21CCC(=O)O1`, the efficacy was 123%.

As to `CN1CCC(=C2c3ccccc3CCc3cccnc32)CC1`, the efficacy is 39.6%.

With `CN(C)CCOC(c1ccccc1)c1ccccc1`, the efficacy was 60.8%.

`O=C(Nc1ccccc1)OCC(CN1CCCCC1)OC(=O)Nc1ccccc1` (stereo not drawn): the efficacy is 31.7%.

As for `Cc1ccc(/C(=C\CN2CCCC2)c2ccccn2)cc1`, the efficacy was 48.9%.

Turning to `CC(CC(C#N)(c1ccccc1)c1ccccc1)N(C)C` (stereo not drawn), the efficacy is 77.3%.

For `COc1cc(N)c(Cl)cc1C(=O)NC1CCN(CCCOc2ccc(F)cc2)CC1OC` (stereo not drawn), the efficacy was 45%.

For `CN(C)C(=S)SC(=S)N(C)C`, the efficacy was -50.4%.

Turning to `O=c1c(-c2ccccc2)c1-c1ccccc1`, the efficacy was 22%.

Consider `COc1cc2c(cc1OC)-c1cc(=Nc3c(C)cc(C)cc3C)n(C)c(=O)n1CC2`, for which the efficacy was 20.5%.

On to `O=C(O)c1cn(-c2ccc(F)cc2)c2cc(N3CCNCC3)c(F)cc2c1=O`, for which the efficacy is 23.7%.

`C[C@H](CN1CCOCC1)C(C(=O)N1CCCC1)(c1ccccc1)c1ccccc1`: the efficacy was 92.9%.

For `CCN(CC)CCOc1ccc(Cc2ccccc2)cc1`, the efficacy was 70.7%.

For `CCC(OC(C)=O)C(CC(C)NC)(c1ccccc1)c1ccccc1` (stereo not drawn), the efficacy is -236%.

With `CC[n+]1c(-c2ccccc2)c2cc(N)ccc2c2ccc(N)cc21`, the efficacy was 67.8%.

For the compound `Cc1c(C(=O)NN2CCCCC2)nn(-c2ccc(Cl)cc2Cl)c1-c1ccc(Cl)cc1`, the efficacy was 55.3%.

Regarding `c1ccc(-c2ccc(C(c3ccccc3)n3ccnc3)cc2)cc1` (stereo not drawn), the efficacy was 98.3%.

Take `CC(=O)O[C@]1(C(C)=O)CC[C@H]2[C@@H]3C=C(Cl)C4=CC(=O)CC[C@]4(C)[C@H]3CC[C@@]21C`: the efficacy is 83.2%.

Take `CC1=C(C(=O)OC(C)C)C(c2cccc([N+](=O)[O-])c2)C(C(=O)OC2CN(C(c3ccccc3)c3ccccc3)C2)=C(N)N1` (stereo not drawn): the efficacy is -152%.

On to `C=CCc1ccccc1OCC(O)CNC(C)C` (stereo not drawn), for which the efficacy is 42.4%.

For the compound `Cc1nc(C2CCCCC2)c(-c2ccc(S(N)(=O)=O)c(F)c2)o1`, the efficacy was 44.4%.

The conditions of the next experiment: Ebola virus entry assay, blue channel fluorescence.
Broadly, the AC50 is the concentration at which the activity in the assay is half-maximal. On to `CNCCC(Oc1ccccc1OC)c1ccccc1` (stereo not drawn), for which the AC50 was 22.4 µM (active).

As to `CC(C)N=C(N)/N=C(\N)Nc1ccc(Cl)cc1`, the AC50 is 39.8 µM (active).

Consider `CCCCOc1ccc(OCCCN2CCOCC2)cc1`, for which the AC50 was 25.1 µM (active).

Regarding `CCCCNc1c(C(=O)OCC)c(C)nc2c1cnn2CC`, the AC50 was 25.1 µM (active).

For the compound `CN1CCCC(n2nc(Cc3ccc(Cl)cc3)c3ccccc3c2=O)CC1` (stereo not drawn), the AC50 was 3.16 µM (active).

With `CC(=O)NC(Cc1ccccc1)C(=O)O` (stereo not drawn), the compound was called inactive.

For `Cc1ccc(C(=O)Oc2ccc(C(O)CNC(C)(C)C)cc2OC(=O)c2ccc(C)cc2)cc1` (stereo not drawn), the AC50 is 3.98 µM (active).

Turning to `O=C(CCCN1CCC(O)(c2ccc(Br)cc2)CC1)c1ccc(F)cc1`, the AC50 was 7.94 µM (active).

On to `COC(=O)C1=C(C)NC(C)=C(C(=O)OC(C)(C)CN(C)CCC(c2ccccc2)c2ccccc2)C1c1cccc([N+](=O)[O-])c1` (stereo not drawn), for which the AC50 is 14.1 µM (active).

As for `CCOc1ccccc1O[C@H](c1ccccc1)[C@H]1CNCCO1`, the AC50 is 14.1 µM (active).

`NCCNc1cccc2ccccc12`: the AC50 is 39.8 µM (active).

As for `NC(=O)C1(N2CCCCC2)CCN(CCCN2c3ccccc3CCc3ccc(Cl)cc32)CC1`, the AC50 was 3.98 µM (active).

Turning to `CC1=C(CC(=O)O)c2cc(F)ccc2/C1=C\c1ccc(S(C)=O)cc1` (stereo not drawn), the result was inactive.

In the case of `C[C@H]1O[C@@H](O[C@H]2CC[C@@]3(C)[C@H](CC[C@@H]4[C@@H]3C[C@@H](O)[C@]3(C)[C@@H](C5=CC(=O)OC5)CC[C@]43O)C2)C[C@H](O)[C@@H]1O[C@H]1C[C@H](O)[C@H](O[C@H]2C[C@H](O)[C@H](O[C@@H]3O[C@H](CO)[C@@H](O)[C@H](O)[C@H]3O)[C@@H](C)O2)[C@@H](C)O1`, the AC50 was 1.58 µM (active).

Regarding `COc1cccc2c1C(=O)c1c(O)c3c(c(O)c1C2=O)C[C@@](O)(C(C)=O)C[C@@H]3O[C@H]1C[C@H](N)[C@H](O)[C@H](C)O1`, the AC50 is 5.01 µM (active).

`CSc1ccc(/C=C2/C(C)=C(CC(=O)O)c3cc(F)ccc32)cc1`: the result was inactive.

With `C[C@@H]1C[C@H]2[C@@H]3C[C@H](F)C4=CC(=O)C(Cl)=C[C@]4(C)[C@@]3(F)[C@@H](O)C[C@]2(C)[C@@]1(O)C(=O)CO`, the AC50 was 39.8 µM (active).

In the case of `CN(C)C/C=C(/c1ccc(Br)cc1)c1cccnc1`, the AC50 was 39.8 µM (active).

For the compound `C[C@]12CCC(=O)C=C1C=C[C@@H]1[C@@H]2CC[C@@]2(C)[C@H]1CC[C@@]21CCC(=O)O1`, the AC50 is 39.8 µM (active).

On to `CN1CCC(=C2c3ccccc3CCc3cccnc32)CC1`, for which the AC50 is 22.4 µM (active).

In the case of `CN(C)CCOC(c1ccccc1)c1ccccc1`, the AC50 is 20 µM (active).

`O=C(Nc1ccccc1)OCC(CN1CCCCC1)OC(=O)Nc1ccccc1` (stereo not drawn): the concentration at half-maximal activity (AC50) was 10 µM (active).

Consider `Cc1ccc(/C(=C\CN2CCCC2)c2ccccn2)cc1`, for which the AC50 was 31.6 µM (active).

Consider `CC(CC(C#N)(c1ccccc1)c1ccccc1)N(C)C` (stereo not drawn), for which the AC50 was 15.8 µM (active).

On to `COc1cc(N)c(Cl)cc1C(=O)NC1CCN(CCCOc2ccc(F)cc2)CC1OC` (stereo not drawn), for which the AC50 is 25.1 µM (active).

Regarding `CN(C)C(=S)SC(=S)N(C)C`, the AC50 was 5.62 µM (active).

On to `O=c1c(-c2ccccc2)c1-c1ccccc1`, for which the AC50 was 39.8 µM (active).

For `COc1cc2c(cc1OC)-c1cc(=Nc3c(C)cc(C)cc3C)n(C)c(=O)n1CC2`, the AC50 was 15.8 µM (active).

In the case of `O=C(O)c1cn(-c2ccc(F)cc2)c2cc(N3CCNCC3)c(F)cc2c1=O`, the compound was classed as inactive.

For `C[C@H](CN1CCOCC1)C(C(=O)N1CCCC1)(c1ccccc1)c1ccccc1`, the AC50 was 35.5 µM (active).

`CCN(CC)CCOc1ccc(Cc2ccccc2)cc1`: the AC50 is 7.94 µM (active).

As to `CCC(OC(C)=O)C(CC(C)NC)(c1ccccc1)c1ccccc1` (stereo not drawn), the AC50 was 3.98 µM (active).

For the compound `CC[n+]1c(-c2ccccc2)c2cc(N)ccc2c2ccc(N)cc21`, the AC50 was 28.2 µM (active).

Regarding `Cc1c(C(=O)NN2CCCCC2)nn(-c2ccc(Cl)cc2Cl)c1-c1ccc(Cl)cc1`, the AC50 is 14.1 µM (active).

Turning to `c1ccc(-c2ccc(C(c3ccccc3)n3ccnc3)cc2)cc1` (stereo not drawn), the AC50 was 12.6 µM (active).

In the case of `CC(=O)O[C@]1(C(C)=O)CC[C@H]2[C@@H]3C=C(Cl)C4=CC(=O)CC[C@]4(C)[C@H]3CC[C@@]21C`, the AC50 is 28.2 µM (active).

In the case of `CC1=C(C(=O)OC(C)C)C(c2cccc([N+](=O)[O-])c2)C(C(=O)OC2CN(C(c3ccccc3)c3ccccc3)C2)=C(N)N1` (stereo not drawn), the AC50 is 39.8 µM (active).

Take `C=CCc1ccccc1OCC(O)CNC(C)C` (stereo not drawn): the AC50 is 28.2 µM (active).

Consider `Cc1nc(C2CCCCC2)c(-c2ccc(S(N)(=O)=O)c(F)c2)o1`, for which the AC50 was 39.8 µM (active).
